15-hLO-2 inh – qHTS Assay for Inhibitors of 15-hLO-2 (15-human lipoxygenase 2); purified 15hLO-2, xylenol orange hydroperoxide absorbance; Potency, µM (doses to about 57.1 µM), inactives show at the highest dose activity change, negative = inhibition, hits mostly inhibitors; 110,000 tested, 0.56% active; AID 881, 2007; also: potency is read from the fitted curve at half-maximal effect; nearly all actives have a fitted effect of over 60% in size
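Purified human 15hLO-2 (50 nM) preincubated 15 min with compound, then 45 uM arachidonic acid for 90 min at RT in 25 mM Hepes pH 7.5, 0.01% Triton X-100. Hydroperoxide detected by Fe-xylenol orange; 573/405 nm absorbance ratio.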
ALOX12 inhib – qHTS Assay for Inhibitors of 12-hLO (12-human lipoxygenase); Polyunsaturated fatty acid lipoxygenase ALOX12 (Homo sapiens), P18054; purified 12-hLO, xylenol orange hydroperoxide absorbance; Potency, µM (doses to about 57.1 µM), for the others: at the highest dose activity change, negative = inhibition, usual class: inhibitors; 150,000 tested, 0.12% active; AID 1452, 2008; also: potency is read from the fitted curve at half-maximal effect; nearly all actives have a fitted effect of over 55% in size
Target sequence (P18054 whole entry, looked up): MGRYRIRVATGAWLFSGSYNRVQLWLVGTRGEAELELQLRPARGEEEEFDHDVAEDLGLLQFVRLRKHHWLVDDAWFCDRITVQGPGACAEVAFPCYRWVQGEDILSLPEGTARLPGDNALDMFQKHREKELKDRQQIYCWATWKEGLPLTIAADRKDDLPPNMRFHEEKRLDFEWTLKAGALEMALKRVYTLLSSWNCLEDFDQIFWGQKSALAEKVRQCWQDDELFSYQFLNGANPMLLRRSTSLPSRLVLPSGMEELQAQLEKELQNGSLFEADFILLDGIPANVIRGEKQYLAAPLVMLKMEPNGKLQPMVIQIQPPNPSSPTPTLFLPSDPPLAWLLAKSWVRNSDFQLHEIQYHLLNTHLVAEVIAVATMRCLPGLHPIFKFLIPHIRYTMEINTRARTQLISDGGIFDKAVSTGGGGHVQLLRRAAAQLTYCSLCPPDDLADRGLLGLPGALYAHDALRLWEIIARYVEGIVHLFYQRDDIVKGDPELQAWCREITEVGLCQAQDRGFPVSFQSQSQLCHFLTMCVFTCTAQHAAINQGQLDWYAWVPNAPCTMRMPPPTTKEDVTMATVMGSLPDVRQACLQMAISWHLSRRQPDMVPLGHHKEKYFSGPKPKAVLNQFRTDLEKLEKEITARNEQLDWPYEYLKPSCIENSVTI
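Purified human 12hLO (150 nM final) was preincubated with compounds for 15 min at room temperature in 25 mM Hepes pH 7.0, 0.01% Triton X-100, then reacted with 40 uM arachidonic acid for 30 min. Hydroperoxide was detected with ferrous iron/xylenol orange.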
PNC assembly inh – High Content Assay for Compounds that inhibit the Assembly of the Perinucleolar Compartment; activity change (PNC), negative = inhibition, % at 10 µM; AID 2417, 2010; 140,000 tested, 3.1% active; PC3M PTB-GFP, PNC prevalence imaging, 16 h; stronger effect = lower value;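 active = readout at or below -70, meaning at least 70% loss of cells showing the perinucleolar compartment, a nuclear body marking cancer cells; inconclusive = readout between -30 and a set limit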;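 also: plate controls were DMSO wells for no effect and camptothecin positive control wells for full effect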
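Compounds are pinned in duplicate onto adhered PC3M cells stably expressing GFP-tagged PTB and incubated 16 h at 37 C. Cells are then fixed, nuclei stained with Hoechst, and PNC-positive cells counted.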
* hit, by the source's call; [ ] = remark or other dose. In the library only some 3.2% were active in any assay of this set; here they are far more common. Unless noted, calls follow the shape of the dose curve; as a rule, active = well fitted curve in the direction sought with a large enough effect; inconclusive = small, poorly fitted or top-dose-only effect, or another doubt; inactive = no such curve, though single readings can be large; an effect the other way counts as inactive or inconclusive. Unless noted, % is scaled to controls: 0 for no effect and ±100 for the full control effect.

What do the screens show for `O=C1C2C3C=CC(C3)C2C(=O)N1c1ccc2ccccc2n1` (stereo unspecified)?
ALOX12 inhib: -1%; PNC assembly inh: inconclusive

How did COc1ccccc1-c1nccc(-n2ccnc2)n1 do in these assays?
15-hLO-2 inh: 3%; ALOX12 inhib: 0%

What do the screens show for `O=S(=O)(NCCOCC(F)(F)F)c1ccc2oc3ccccc3c2c1`?
ALOX12 inhib: -1%; PNC assembly inh: 17

What do the screens show for `Cc1ccc(-c2nnc(SCC(=O)Nc3ccccc3N3CCOCC3)o2)cc1`?
15-hLO-2 inh: 10%; ALOX12 inhib: -9%; PNC assembly inh: inconclusive

How did O=C(Nc1sc2c(c1-c1nc3ccccc3[nH]1)CCCC2)C1CCCC1 do in these assays?
15-hLO-2 inh: 23%; ALOX12 inhib: 0%; PNC assembly inh: inconclusive

What do the screens show for `CCNc1ncc2nc(-c3ccc(F)cc3)c(=O)n(CCOC)c2n1`?
15-hLO-2 inh: 0%

How did COc1ccc(S(=O)(=O)N2CCCCC2)cc1NC(=O)CSc1ncnc2ccccc12 do in these assays?
ALOX12 inhib: -5%; PNC assembly inh: -7

Results for CC(C)(C)n1nnnc1C(c1ccncc1)N1CCN(C2CCCCC2)CC1 (stereo unspecified) ?
15-hLO-2 inh: 7%; ALOX12 inhib: -3%; PNC assembly inh: 8

Results for CCC(=O)N1CCc2cc(Br)cc(S(=O)(=O)CCC(=O)NCc3ccco3)c21 ?
ALOX12 inhib: 1%; PNC assembly inh: -119*

What do the screens show for `Cc1cccc(N2C(S)=C(C#N)C(=O)NC2c2cccs2)c1` (stereo unspecified)?
ALOX12 inhib: 3%; PNC assembly inh: -84*

How did CC(=O)N1CCCc2cc(S(=O)(=O)NC(C(=O)NCc3ccc(C)cc3)C(C)C)ccc21 (stereo unspecified) do in these assays?
15-hLO-2 inh: -13%; ALOX12 inhib: -2%; PNC assembly inh: 6

What do the screens show for `Cc1ccc(C2CC(=O)Oc3cc(C)c(Br)c(C)c32)cc1` (stereo unspecified)?
15-hLO-2 inh: 11%[0.0915 µM]; ALOX12 inhib: 1%[0.00818 µM]

Results for COc1cccc(C2CC(=O)N3CN(c4cccc(Cl)c4C)CSC3=C2C#N)c1OC (stereo unspecified) ?
15-hLO-2 inh: 13µM*; ALOX12 inhib: inconclusive; PNC assembly inh: inconclusive

What do the screens show for `C=CCOc1ccc(/C=C/C(=O)Nc2ccc(C(=O)NC)cc2)cc1`?
ALOX12 inhib: -3%; PNC assembly inh: inconclusive

How did COn1c(SC(C)C)nc2ccccc2c1=O do in these assays?
15-hLO-2 inh: -4%; ALOX12 inhib: 3%; PNC assembly inh: 19

How did CC1(C)Cc2nc3sc4c(N(CCO)CCO)ncnc4c3cc2CO1 do in these assays?
15-hLO-2 inh: -1%; ALOX12 inhib: 3%; PNC assembly inh: 20

What do the screens show for `C=CC(C1=CC(=O)C(OC)=CC1=O)c1ccccc1` (stereo unspecified)?
15-hLO-2 inh: 20µM*; ALOX12 inhib: -25%

How did COc1ccc(OC)c(NC(=O)c2cc3c(Cl)nc4ccccc4c3s2)c1 do in these assays?
ALOX12 inhib: -1%; PNC assembly inh: 50

What do the screens show for `CC(C)(O)C(=O)O`?
15-hLO-2 inh: 12%; ALOX12 inhib: 3%

Results for COc1ccc(C(=O)Oc2c(C)occc2=O)cc1OC ?
15-hLO-2 inh: 0%; ALOX12 inhib: 1%; PNC assembly inh: inconclusive

Results for O=C(NC(=S)NCc1cccnc1)c1ccccc1 ?
ALOX12 inhib: -3%; PNC assembly inh: 1

What do the screens show for `O=C(NC(=S)Nc1ccc(N2CCCCC2)cc1)c1cccs1`?
15-hLO-2 inh: 20µM*; ALOX12 inhib: inconclusive; PNC assembly inh: inconclusive

How did CCCc1nn2c(N)c(/C=C3\C=Nc4ccccc43)c(=O)nc2s1 do in these assays?
ALOX12 inhib: 0%; PNC assembly inh: 0

Results for Cc1ccc(C(=O)OCC(=O)NC(=O)c2cccn2C)cc1 ?
15-hLO-2 inh: -6%; ALOX12 inhib: -1%; PNC assembly inh: -81*

How did COC(=O)CSc1nnc(CNc2ccc(F)cc2)o1 do in these assays?
15-hLO-2 inh: 1%; ALOX12 inhib: -2%; PNC assembly inh: 9

What do the screens show for `O=C(O)c1cc2ccccc2c(Cc2c(O)c(C(=O)O)cc3ccccc23)c1O`?
ALOX12 inhib: 1%[11.4 µM]

Results for COc1ccc(C(C)(C)C)cc1NC(=S)NCCN1CCOCC1 ?
ALOX12 inhib: -17%; PNC assembly inh: 32

How did Cc1ccc(OCc2nnc(SCCN3CCOCC3)n2C)cc1 do in these assays?
15-hLO-2 inh: -10%; ALOX12 inhib: -7%; PNC assembly inh: -9

What do the screens show for `CC(C)C[C@H](NC(=O)OC(C)(C)C)C(=O)N1CCC(C(=O)N[C@@H](Cc2ccccc2)C(=O)O)CC1`?
15-hLO-2 inh: 2%; ALOX12 inhib: -1%; PNC assembly inh: 50

How did CC1=CC=CC2=NC(=O)CC(C)(C(=O)N(CC(=O)NC3CCCC3)c3ccccc3C)N12 (stereo unspecified) do in these assays?
15-hLO-2 inh: 1%; ALOX12 inhib: 3%; PNC assembly inh: -1

How did COc1ccc(OC)c(C2CC(=O)N3CN(c4cccc(Cl)c4C)CSC3=C2C#N)c1 (stereo unspecified) do in these assays?
15-hLO-2 inh: 10µM*; ALOX12 inhib: inconclusive; PNC assembly inh: -24

What do the screens show for `COCCNC(=O)[C@@]1(Cc2ccccc2)C=C[C@@H](C)N1C(=O)OC`?
15-hLO-2 inh: 1%; ALOX12 inhib: 4%

Results for O=C(CSc1nnc(CNC(=O)c2ccccc2F)o1)NCCc1ccccc1 ?
15-hLO-2 inh: -2%; ALOX12 inhib: -4%; PNC assembly inh: 25

How did Cc1noc(C)c1C(=O)N1CCC2(CCCN(c3ccccc3)C2)CC1 do in these assays?
15-hLO-2 inh: -1%; ALOX12 inhib: -5%

How did CCCN1C2=NCCN2c2ccccc21 do in these assays?
15-hLO-2 inh: -2%; ALOX12 inhib: 3%; PNC assembly inh: 29

Results for Cc1cccc(OCC(=O)Nc2ccc(S(=O)(=O)N3CCCC3)cc2)c1 ?
15-hLO-2 inh: inconclusive; ALOX12 inhib: -3%; PNC assembly inh: -99*

Results for O=S(=O)(Nc1cc(Sc2cccc3cccnc23)c(O)c2ccccc12)c1ccc(F)cc1 ?
ALOX12 inhib: -8%; PNC assembly inh: -118*

What do the screens show for `C(=C\c1nnc2c3ccccc3ncn12)/c1ccccc1`?
ALOX12 inhib: -3%; PNC assembly inh: -97*

How did Cc1nc2ccccc2n1/C(=N/S(=O)(=O)c1ccc(Br)cc1)c1ccccc1 do in these assays?
ALOX12 inhib: 12%; PNC assembly inh: -100*

What do the screens show for `CCc1ccc(S(=O)(=O)/N=C2/C=C(Sc3ncn[nH]3)C(=O)c3ccccc32)cc1`?
ALOX12 inhib: inconclusive; PNC assembly inh: -123*

How did O=C(Cc1ccc(-n2cccc2)cc1)NCc1cccs1 do in these assays?
15-hLO-2 inh: -5%; ALOX12 inhib: -7%; PNC assembly inh: -106*

How did Cc1ccc(C(=O)CCNc2ccc(Cl)cc2)o1 do in these assays?
15-hLO-2 inh: 5%; ALOX12 inhib: 2%; PNC assembly inh: -28

Results for CCCCOc1ccc(N2C(=O)CC(NCCc3ccc(S(N)(=O)=O)cc3)C2=O)cc1 (stereo unspecified) ?
15-hLO-2 inh: -8%; ALOX12 inhib: 2%; PNC assembly inh: -82*
